Ba/F3 V617F tox: reduce viability of Ba/F3 cells dependent on JAK2V617F | AID 1446 | 1.1% of 220,000 active | Ba/F3 EpoR-JAK2V617F viability, ATP luminescence | inhibition, % at 5.6 µM;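 active means inhibition above the campaign mean plus 3 SD over all tested compounds, cut at about 24% in these data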;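 further: cytokine-independent growth of Ba/F3 cells driven by EpoR plus mutant JAK2; 0% = DMSO-treated cells and 100% = JAK inhibitor I control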
BaF3 parental: counter-screen for JAK2V617F inhibitors: parental Ba/F3 viability inhibitors; CellTiter-Glo ATP luminescence; inhibition, % at 5.6 µM; 1.1% of 220,000 active; AID 1486;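 active means inhibition above a per-campaign cutoff, the mean inhibition of all tested compounds plus 3 SD, cut at about 27% in these data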;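 further: 0% = DMSO wells and 100% = JAK Inhibitor I control wells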
KLF5 inh: inhibitors of KLF5 expression; DLD-1 KLF5 promoter-luciferase reporter, luminescence; inhibition, % at 5 µM; 0.23% of 290,000 active;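 active means inhibition above a per-plate limit of that plate's mean compound inhibition plus 3 SD, cut at about 60% in these data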;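 further: 0% = DMSO wells and 100% = LY294002 at 200 µM; higher means less KLF5 promoter-driven luciferase light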
GPR7 antagonist: blocks human GPR7 receptor signaling; inhibition, % at 4.4 µM; 1.1% of 290,000 active; GPR7-expressing cells, fluorescence antagonist assay; AID 1861; P48145; in the data active means inhibition above about 16%, passing the limit was not always enough;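 further: cells stimulated with the agonist NPW; 0% = agonist with vehicle and 100% = vehicle without agonist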
Target sequence (P48145 whole entry, looked up): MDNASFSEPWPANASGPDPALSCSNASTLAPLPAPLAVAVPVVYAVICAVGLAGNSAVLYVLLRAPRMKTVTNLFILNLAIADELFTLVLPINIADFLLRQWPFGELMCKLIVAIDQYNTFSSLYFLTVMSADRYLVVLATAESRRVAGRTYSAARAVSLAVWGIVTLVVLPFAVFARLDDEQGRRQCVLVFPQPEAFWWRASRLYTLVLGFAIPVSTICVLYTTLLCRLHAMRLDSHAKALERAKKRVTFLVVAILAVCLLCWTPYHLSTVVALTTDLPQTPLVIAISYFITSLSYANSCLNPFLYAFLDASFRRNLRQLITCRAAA
FID counter: displaces DNA intercalator in HCV helicase counter-screen; 0.17% of 290,000 active; DNA fluorescent intercalator displacement, fluorescence; inhibition, % at 7.9 µM; AID 1845; in the data active means inhibition above about 37%;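 further: 0% = vehicle and 100% = reference compound; higher means more ethidium bromide displaced from hairpin DNA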
IEC-6 cytotox: kills IEC-6 intestinal cells in KLF5 counter-screen. AID 1825. inhibition, % at 5 µM. IEC-6 cytotoxicity, luminescence viability. 0.78% of 290,000 active;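 further: 0% = plate median of test compound wells and 100% = cytotoxic reference compound wells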
IEC-6 cytotox cf: confirmation of cytotoxic compounds in rat IEC-6 intestinal epithelial cells | shares compounds with IEC-6 cytotox | 63% of 1,900 active | inhibition, % at 5 µM | IEC-6 rat intestinal epithelial viability, luminescence;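 further: 0% = vehicle and 100% = reference cytotoxic drug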
GPR7 antag cf: human GPR7 antagonism, confirmation assay; 52% of 2,400 active; shares compounds with GPR7 antagonist; inhibition, % at 4.4 µM; AID 1952; GPR7-expressing cells, calcium fluorescence antagonist mode; in the data active means inhibition above about 24%;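 further: stimulated with the GPR7 agonist NPW; 0% = agonist plus vehicle and 100% = vehicle alone without agonist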
MCHR1 antag: counter-screen for GPR7 antagonists: antagonists of human MCHR1 | 62% of 2,400 active | MCHR1-expressing cells, fluorescence antagonist assay | inhibition, % at 4.4 µM | shares compounds with GPR7 antagonist | AID 2148;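 further: 0% = vehicle with agonist and 100% = vehicle without agonist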
* = called active by the depositor; · = no result shown. Most compounds without a hit are left out; they make up all but 2.6% or so of the library. Unless noted, no stated cut-off is given here; in the data, active means inhibition above about 22%; inactive means the rest.

SMILES | Ba/F3 V617F tox | BaF3 parental | KLF5 inh | GPR7 antagonist | FID counter | IEC-6 cytotox | IEC-6 cytotox cf | others
OCCCNc1c2ccccc2nc2ccccc12 | · | · | 35.4 | -9.5 | 44.7* | 39.1* | 26.2*
O=C(Nc1cccc(Cl)c1)Nc1nccs1 | 1.2 | 6.0 | -87.9 | 14.4 | 5.3 | 10.6 | ·
Cc1ccsc1/C=N/NC(=O)c1cc(-c2ccncc2)nc2ccccc12 | 70.6* | 75.5* | 61.2 | 1.1 | -13.3 | 72.4* | 57.8*
COc1ccc(-c2nsc3c(N4CCCCC4)ncnc23)cc1 | -3.5 | 1.1 | -24.4 | -6.5 | -1.9 | 1.6 | ·
CN(C)c1ccc(/C=C/c2ccc3c4ccccc4ccc3[n+]2-c2ccccc2)cc1 | 100.8* | 89.0* | 45.4 | 43.3* | 78.4* | 65.0* | 80.5* | GPR7 antag cf=79.0*;MCHR1 antag=77.5*
Cc1cccc(N2CCN(S(=O)(=O)c3cc(-c4cc(C)no4)ccc3C)CC2C)c1 (configuration not stated) | · | · | 30.4 | 31.3* | -30.2 | 49.5* | 32.4* | GPR7 antag cf=44.8*;MCHR1 antag=61.1*
O=C(c1ccccc1)c1c2c(cc3sc4ccccc4[n+]13)-c1cccc3cccc-2c13 | 85.8* | 68.3* | -9.4 | 21.3* | 53.2* | 39.1* | 17.8 | GPR7 antag cf=17.8;MCHR1 antag=31.5*
CCCCCn1c(CNC(=O)CCC)nc2ccccc21 | -1.5 | 7.4 | -48.5 | -8.9 | -16.2 | -4.1 | ·
O=C(Nc1cccc(Cl)c1)C1C2C=CC3(O2)C1C(=O)N(CCN1CCCCC1)C3C(=O)NC1CCCCC1 (configuration not stated) | · | · | -6.7 | -9.1 | 3.2 | 2.6 | ·
O=C(NCCN1CCOCC1)C(=O)NCC1OCCN1S(=O)(=O)c1ccccc1 (configuration not stated) | · | · | -8.1 | -17.1 | -2.8 | -6.0 | ·
Cc1coc2c(C)c3oc(=O)c(CCC(=O)NCCCn4ccnc4)c(C)c3cc12 | · | · | -10.7 | 7.6 | 21.7 | 3.0 | ·
COc1ccc(NC(=O)CNC(=O)Cn2c(C)cc3ccccc3c2=O)cc1OC | -0.7 | 7.8 | 5.0 | -9.8 | -11.0 | -4.8 | ·
Cc1nnc(N/N=C/c2cc([N+](=O)[O-])c(N3CCC(C)CC3)cc2N2CCC(C)CC2)n1N | 2.2 | 5.5 | 44.4 | 7.2 | 4.7 | 103.2* | 12.0
CCC(C)(C(=O)NC1CCCCC1)N(Cc1ccco1)C(=O)CC1NC(=O)NC1=O (configuration not stated) | -0.7 | 3.3 | -5.2 | -3.6 | -11.0 | -1.0 | ·
CN1C2CCC1/C(=C\c1ccccc1F)C(=O)/C2=C/c1ccccc1F | 17.4 | 3.7 | -23.5 | 27.8* | 4.7 | 32.8* | -0.3 | GPR7 antag cf=21.6;MCHR1 antag=34.0*
COC(=O)c1ccc(-c2nc3ccccc3[nH]2)cc1 | 2.8 | 7.3 | -157.9 | -0.5 | -2.8 | -1.9 | ·
CCSc1nsc(NC(=O)Nc2cccc(F)c2)n1 | · | · | -14.3 | 35.7* | 5.2 | 46.5* | 31.7* | GPR7 antag cf=45.9*;MCHR1 antag=59.9*
CCOc1cc(C)c(S(=O)(=O)NC2CC(C)(C)NC(C)(C)C2)cc1C | 1.0 | 6.2 | -3.3 | -2.0 | 22.4 | -2.5 | ·
CC(C)Cc1ccc(C(C)C(N)=NCCc2ccccc2)cc1 (configuration not stated) | · | · | -9.3 | 51.8* | 39.0* | 64.0* | 98.7* | GPR7 antag cf=39.2*;MCHR1 antag=54.1*
O=C(CN(c1ccccc1Cl)S(=O)(=O)c1ccccc1)N/N=C/c1ccccc1C(=O)O | 3.7 | 10.2 | -17.8 | -5.4 | -56.1 | 1.0 | ·
COc1cc(/C=N\NC(=O)c2ccc(-c3ccccc3)cc2)cc(OC)c1O | · | · | -37.5 | -15.9 | -28.2 | -15.7 | ·
CCOc1ccc(S(=O)(=O)Nc2c(C)n(C)n(-c3ccccc3)c2=O)cc1 | · | · | 4.6 | -19.7 | -10.8 | -6.2 | ·
Cc1cccc2cc3c(nc12)SC(=NCC1CCCO1)N(Cc1ccco1)C3 (configuration not stated) | 8.6 | 8.9 | 9.4 | 22.5* | -39.1 | 88.5* | 3.5 | GPR7 antag cf=12.8;MCHR1 antag=60.2*
CN(C)CCNC(=O)c1cc2c(s1)-c1ccc(Cl)cc1SC2 | · | · | -42.6 | 69.1* | 24.6 | 100.6* | 28.5* | GPR7 antag cf=93.0*;MCHR1 antag=93.5*
CCc1nc2sc3c(c2c(=O)o1)CCCC3 | 7.7 | 8.6 | 10.6 | -1.1 | -1.3 | -0.1 | ·
COc1cc(C(=S)N2CCOCC2)ccc1OC(=O)c1cccc(C)c1 | · | · | 3.9 | -11.9 | -35.0 | -8.3 | ·

From PubChem
